# Measurements as given in PubChem BioAssay AID1159580 (chemical genetic matrix, 2015).
# Several values for one entry are separate records, joined by “and”; a condition that tells them apart may be missing. Equal entries are not always repeated. Among all 5,500 compounds or so, about 2,000 (36%) were called active. Another 18% or so got no clear call; they are omitted. Rule as the data show it: active = normalized growth mostly below about 0.91 (no sharp cut-off); inconclusive = no clear call, values can overlap the other calls; inactive = mostly above about 0.92. The list shows a part of the results. A structure can be active in one record and inactive in another.
# Test: chemical genetic growth profiling, strain panel (AID 1159580);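 also: tested at 20 µM; growth read once vehicle control cultures reached saturation at 30 °C; 1 = growth at the plate median or of vehicle wells; lower values mean less growth of the strain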
# Conditions: growth OD
# [1] = S. cerevisiae deletion strains, locus YAL013W, strain DEP1, stronger effect = lower value
# [2] = S. cerevisiae deletion strains, locus YAL040C, strain CLN3, stronger effect = lower value
# [3] = S. cerevisiae deletion strains, locus YDR363W, strain ESC2, stronger effect = lower value
# [4] = S. cerevisiae deletion strains, locus YER002W, strain NOP16, stronger effect = lower value
# [5] = S. cerevisiae deletion strains, locus YJR075W, strain HOC1, stronger effect = lower value
# [6] = S. cerevisiae deletion strains, locus YMR307W, strain GAS1, stronger effect = lower value
# [7] = S. cerevisiae deletion strains, locus YNL153C, strain GIM3, stronger effect = lower value
# [8] = S. cerevisiae deletion strains, locus YNL175C, strain NOP13, stronger effect = lower value
# [9] = S. cerevisiae deletion strains, locus YNL197C, strain WHI3, stronger effect = lower value
# [10] = S. cerevisiae deletion strains, locus YNL224C, strain SQS1, stronger effect = lower value
# [11] = S. cerevisiae deletion strains, locus YOR083W, strain WHI5 (second series), stronger effect = lower value
# [12] = S. cerevisiae deletion strains, locus YPL055C, strain LGE1, stronger effect = lower value
structure (smiles),measurement,setting,value
CN1CCN(C2Cc3ccccc3Sc3ccc(Cl)cc32)CC1 (centres undefined),normalized growth,[1],0.883 (active)
same,normalized growth,[2],1 (inactive)
same,normalized growth,[3],0.897 (inactive)
same,normalized growth,[4],1.04 (inactive)
same,normalized growth,[5],0.881 (active)
same,normalized growth,[6],1.01 (inactive)
same,normalized growth,[7],0.587 (active)
same,normalized growth,[8],0.915 (inactive)
same,normalized growth,[9],0.989 (inactive)
same,normalized growth,[10],1.01 (inactive)
same,normalized growth,[11],0.668 (active)
same,normalized growth,[12],0.923 (inactive)
CSc1ccc2c(c1)C(N1CCN(C)CC1)Cc1ccccc1S2 (centres undefined),normalized growth,[1],0.916 (inactive)
same,normalized growth,[2],1 (inactive)
same,normalized growth,"S. cerevisiae deletion strains, locus YBR021W, strain FUR4, stronger effect = lower value",0.364 (active)
same,normalized growth,"S. cerevisiae deletion strains, locus YBR229C, strain ROT2, stronger effect = lower value",1.01 (inactive)
same,normalized growth,"S. cerevisiae deletion strains, locus YCL029C, strain bik1, stronger effect = lower value",0.987 (inactive)
same,normalized growth,"S. cerevisiae deletion strains, locus YCL061C, strain MRC1 (second series), stronger effect = lower value",0.532 (active)
same,normalized growth,"S. cerevisiae deletion strains, locus YDL035C, strain GPR1, stronger effect = lower value",0.755 (active)
same,normalized growth,"S. cerevisiae deletion strains, locus YDL074C, strain BRE1, stronger effect = lower value",0.584 (active)
same,normalized growth,"S. cerevisiae deletion strains, locus YDL101C, strain DUN1, stronger effect = lower value",0.537 (active)
same,normalized growth,"S. cerevisiae deletion strains, locus YDL134C, strain PPH21, stronger effect = lower value",0.631 (active)
same,normalized growth,"S. cerevisiae deletion strains, locus YDL185W, strain tfp1, stronger effect = lower value",1.01 (inactive)
same,normalized growth,"S. cerevisiae deletion strains, locus YDL192W, strain arf1, stronger effect = lower value",0.102 (active)
same,normalized growth,"S. cerevisiae deletion strains, locus YDR101C, strain arx1, stronger effect = lower value",0.929 (inactive)
same,normalized growth,"S. cerevisiae deletion strains, locus YDR150W, strain NUM1, stronger effect = lower value",1 (inactive)
same,normalized growth,"S. cerevisiae deletion strains, locus YDR162C, strain NBP2, stronger effect = lower value",0.139 (active)
same,normalized growth,"S. cerevisiae deletion strains, locus YDR318W, strain mcm21, stronger effect = lower value",0.807 (active)
same,normalized growth,[3],0.889 (inactive)
same,normalized growth,"S. cerevisiae deletion strains, locus YDR388W, stronger effect = lower value",0.659 (active)
same,normalized growth,"S. cerevisiae deletion strains, locus YDR502C, strain sam2, stronger effect = lower value",0.859 (active)
same,normalized growth,"S. cerevisiae deletion strains, locus YEL061C, strain CIN8, stronger effect = lower value",0.975 (inactive)
same,normalized growth,[4],1.07 (inactive)
same,normalized growth,"S. cerevisiae deletion strains, locus YER110C, stronger effect = lower value",0.976 (inactive)
same,normalized growth,"S. cerevisiae deletion strains, locus YER155C, strain BEM2, stronger effect = lower value",1.02 (inactive)
same,normalized growth,"S. cerevisiae deletion strains, locus YER167W, strain BCK2, stronger effect = lower value",0.937 (inactive)
same,normalized growth,"S. cerevisiae deletion strains, locus YGL078C, strain dbp3, stronger effect = lower value",0.991 (inactive)
same,normalized growth,"S. cerevisiae deletion strains, locus YGL086W, strain mad1, stronger effect = lower value",0.741 (active)
same,normalized growth,"S. cerevisiae deletion strains, locus YGL248W, strain PDE1, stronger effect = lower value",0.712 (active)
same,normalized growth,"S. cerevisiae deletion strains, locus YGR078C, strain PAC10, stronger effect = lower value",0.833 (active)
same,normalized growth,"S. cerevisiae deletion strains, locus YGR135W, strain pre9, stronger effect = lower value",0.753 (active)
same,normalized growth,"S. cerevisiae deletion strains, locus YGR229C, strain SMI1, stronger effect = lower value",0.142 (active)
same,normalized growth,"S. cerevisiae deletion strains, locus YGR252W, strain gcn5, stronger effect = lower value",0.254 (active)
same,normalized growth,"S. cerevisiae deletion strains, locus YHR030C, strain SLT2, stronger effect = lower value",0.655 (active)
same,normalized growth,"S. cerevisiae deletion strains, locus YHR079C, strain IRE1 (second series), stronger effect = lower value",0.911 (active)
same,normalized growth,"S. cerevisiae deletion strains, locus YHR094C, strain hxt1, stronger effect = lower value",0.993 (inactive)
same,normalized growth,"S. cerevisiae deletion strains, locus YHR129C, strain ARP1, stronger effect = lower value",0.99 (inactive)
same,normalized growth,"S. cerevisiae deletion strains, locus YHR200W, strain rpn10, stronger effect = lower value",0.959 (inactive)
same,normalized growth,"S. cerevisiae deletion strains, locus YIL066C, strain RNR3, stronger effect = lower value",0.759 (active)
same,normalized growth,"S. cerevisiae deletion strains, locus YIL073C, strain SPO22, stronger effect = lower value",0.437 (active)
same,normalized growth,"S. cerevisiae deletion strains, locus YIL125W, strain kgd1, stronger effect = lower value",0.977 (inactive)
same,normalized growth,"S. cerevisiae deletion strains, locus YIR030C, strain dcg1, stronger effect = lower value",0.958 (inactive)
same,normalized growth,"S. cerevisiae deletion strains, locus YJL095W, strain BCK1, stronger effect = lower value",0.537 (active)
same,normalized growth,"S. cerevisiae deletion strains, locus YJL134W, strain LCB3, stronger effect = lower value",1.01 (inactive)
same,normalized growth,"S. cerevisiae deletion strains, locus YJL168C, strain set2, stronger effect = lower value",0.947 (inactive)
same,normalized growth,"S. cerevisiae deletion strains, locus YJL187C, strain SWE1 (second series), stronger effect = lower value",0.658 (active)
same,normalized growth,"S. cerevisiae deletion strains, locus YJR043C, strain POL32, stronger effect = lower value",0.92 (inactive)
same,normalized growth,[5],0.834 (active)
same,normalized growth,"S. cerevisiae deletion strains, locus YKL009W, strain mrt4, stronger effect = lower value",0.962 (inactive)
same,normalized growth,"S. cerevisiae deletion strains, locus YKL068W, stronger effect = lower value",0.999 (inactive)
same,normalized growth,"S. cerevisiae deletion strains, locus YKL085W, strain MDH1 (second series), stronger effect = lower value",0.987 (inactive)
same,normalized growth,"S. cerevisiae deletion strains, locus YKL085W, strain MDH1, stronger effect = lower value",0.987 (inactive)
same,normalized growth,"S. cerevisiae deletion strains, locus YKL190W, strain CNB1, stronger effect = lower value",0.657 (active)
same,normalized growth,"S. cerevisiae deletion strains, locus YKR001C, strain vps1, stronger effect = lower value",0.0823 (active)
same,normalized growth,"S. cerevisiae deletion strains, locus YLR039C, strain RIC1, stronger effect = lower value",1.54 [resistant] (active)
same,normalized growth,"S. cerevisiae deletion strains, locus YLR058C, strain SHM2, stronger effect = lower value",0.77 (active)
same,normalized growth,"S. cerevisiae deletion strains, locus YLR102C, strain apc9, stronger effect = lower value",0.987 (inactive)
same,normalized growth,"S. cerevisiae deletion strains, locus YLR262C, strain YPT6, stronger effect = lower value",1.56 [resistant] (active)
same,normalized growth,"S. cerevisiae deletion strains, locus YLR268W, strain sec22, stronger effect = lower value",0.901 (inactive)
same,normalized growth,"S. cerevisiae deletion strains, locus YLR330W, strain CHS5, stronger effect = lower value",0.994 (inactive)
same,normalized growth,"S. cerevisiae deletion strains, locus YLR342W, strain FKS1 (second series), stronger effect = lower value",0.2 (active)
same,normalized growth,"S. cerevisiae deletion strains, locus YLR418C, strain cdc73, stronger effect = lower value",0.575 (active)
same,normalized growth,"S. cerevisiae deletion strains, locus YML032C, strain rad52, stronger effect = lower value",0.894 (active)
same,normalized growth,"S. cerevisiae deletion strains, locus YML124C, strain tub3, stronger effect = lower value",0.995 (inactive)
same,normalized growth,"S. cerevisiae deletion strains, locus YMR078C, strain ctf18, stronger effect = lower value",0.993 (inactive)
same,normalized growth,"S. cerevisiae deletion strains, locus YMR223W, strain ubp8, stronger effect = lower value",0.779 (active)
same,normalized growth,"S. cerevisiae deletion strains, locus YMR263W, strain SAP30, stronger effect = lower value",0.917 (inactive)
same,normalized growth,[6],0.514 (active) and 0.999 (inactive)
same,normalized growth,"S. cerevisiae deletion strains, locus YNL067W, strain RPL9B, stronger effect = lower value",0.914 (inactive)
same,normalized growth,"S. cerevisiae deletion strains, locus YNL128W, strain TEP1, stronger effect = lower value",0.771 (active) and 1.09 (inactive)
same,normalized growth,[7],0.747 (active)
same,normalized growth,[8],1.02 (inactive)
same,normalized growth,[9],1.06 (inactive)
same,normalized growth,[10],1.01 (inactive)
same,normalized growth,"S. cerevisiae deletion strains, locus YNL233W, strain BNI4, stronger effect = lower value",0.696 (active)
same,normalized growth,"S. cerevisiae deletion strains, locus YNL250W, strain rad50, stronger effect = lower value",1.01 (inactive)
same,normalized growth,"S. cerevisiae deletion strains, locus YNL271C, strain bni1, stronger effect = lower value",0.977 (inactive)
same,normalized growth,"S. cerevisiae deletion strains, locus YNL298W, strain CLA4, stronger effect = lower value",0.979 (inactive)
same,normalized growth,"S. cerevisiae deletion strains, locus YNL307C, strain MCK1, stronger effect = lower value",0.791 (active)
same,normalized growth,"S. cerevisiae deletion strains, locus YNL322C, strain KRE1, stronger effect = lower value",0.773 (active)
same,normalized growth,"S. cerevisiae deletion strains, locus YNR052C, strain pop2, stronger effect = lower value",0.705 (active)
same,normalized growth,"S. cerevisiae deletion strains, locus YOL006C, strain TOP1, stronger effect = lower value",0.413 (active)
same,normalized growth,"S. cerevisiae deletion strains, locus YOL012C, strain htz1",0.27 (inactive)
same,normalized growth,"S. cerevisiae deletion strains, locus YOL147C, strain pex11, stronger effect = lower value",0.944 (inactive)
same,normalized growth,"S. cerevisiae deletion strains, locus YOR061W, strain CKA2, stronger effect = lower value",0.122 (active)
same,normalized growth,"S. cerevisiae deletion strains, locus YOR069W, strain VPS5, stronger effect = lower value",1 (inactive)
same,normalized growth,[11],0.745 (active)
same,normalized growth,"S. cerevisiae deletion strains, locus YOR136W, strain idh2, stronger effect = lower value",0.938 (inactive)
same,normalized growth,"S. cerevisiae deletion strains, locus YOR144C, strain elg1, stronger effect = lower value",1.01 (inactive)
same,normalized growth,"S. cerevisiae deletion strains, locus YOR184W, strain ser1, stronger effect = lower value",0.82 (active)
same,normalized growth,"S. cerevisiae deletion strains, locus YOR316C, strain cot1, stronger effect = lower value",0.986 (inactive)
same,normalized growth,[12],0.596 (active) and 0.806 (active)
same,normalized growth,"S. cerevisiae deletion strains, locus YPL241C, strain CIN2, stronger effect = lower value",0.996 (inactive)
same,normalized growth,"S. cerevisiae deletion strains, locus YPR119W, strain clb2, stronger effect = lower value",0.988 (inactive)
same,normalized growth,"S. cerevisiae deletion strains, locus YPR141C, strain kar3, stronger effect = lower value",0.998 (inactive)
same,normalized growth,"S. cerevisiae deletion strains, locus YPR163C, strain tif3, stronger effect = lower value",0.0814 (active)
same,normalized growth,"S. cerevisiae deletion strains, locus YPR167C, strain met16, stronger effect = lower value",0.986 (inactive)
same,normalized growth,"S. cerevisiae deletion strains, strain wtn01, stronger effect = lower value",0.717 (active)
same,normalized growth,"S. cerevisiae strains, strain wild type, stronger effect = lower value",0.698 (active)
